# Measured values from PubChem BioAssay AID1688 (National Center for Advancing Translational Sciences (NCATS), 2009).
# In all, about 220,000 compounds went through this assay and about 2,400 (1.1%) were called active. Roughly 7% stayed inconclusive and do not appear here. Calls follow the shape of the dose curve; as a rule, active = well fitted inhibition curve with a large enough effect; inconclusive = small, poorly fitted or top-dose-only effect, or effect the other way; inactive = no such curve, though single readings can be large or run the other way. The entries come from a sample that favours actives as a whole. Entries that show only a call come without a potency.
# Assay: qHTS Multiplex Assay to Identify Dual Action Probes in a Cell Model of Huntington: Aggregate Formation (GFP); also: nearly all actives have a fitted effect of over 60% in size
# Details: PC12 HttQ103-GFP aggregates, Acumen cytometry, 40 h; series mostly up to 9.22 µM
# Procedure, shortened: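 PC12 cells with ecdysone-inducible HTT exon1 Q103-GFP, induced by 100 nM tebufenozide, given compounds in a concentration series. GFP aggregates (1–25 um, 6 SD above background) counted in lysates by laser-scanning cytometry, 488 nm excitation.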
# Potency is read from the fitted curve at half-maximal effect.
row,Structure (SMILES),Potency
1,c1ccc2c(c1)OCC(CNc1ncnc3nc[nH]c13)O2 (configuration not stated),inactive
2,O=C(O)CC1=C(Nc2ccccc2)C(=O)N(c2ccccc2)C1c1ccc(Cl)cc1 (configuration not stated),inactive
3,O=S(=O)(Nc1ccccc1N1CCOCC1)c1ccc(Cl)s1,inactive
4,FC(F)(F)c1ccc(-n2cn[nH]c2=S)cc1,inactive
5,Cc1ccc(-n2[nH]c(C)c(/C=N/NC(=O)c3cccc([N+](=O)[O-])c3)c2=O)cc1C,5.01 µM (active)
6,COc1ccc(NC(=S)Nc2ccccc2Cl)cn1,inactive
7,Cc1ccc(NC(=O)C/C(N)=N/O)cc1Cl,inactive
8,CCOc1ccccc1N1CN(Cc2ccccc2)CNC1=S,inactive
9,Cc1ccc(NC(=O)Cn2nc(C)c3ccccc3c2=O)c(C)c1,inactive
10,CCOC(=O)c1sc(NC(=O)CSc2ncccn2)c(C#N)c1C,inactive
11,C=CCSc1nc(N)cc(=O)[nH]1,inactive
12,COc1cccc(NC(=O)c2ccc(S(=O)(=O)N(C)C)cc2)c1,inactive
13,Brc1ccc2ncnc(NCc3cccnc3)c2c1,1.78 µM (active)
14,CN1CCN(S(=O)(=O)c2ccc(NC(=O)c3ccco3)cc2)CC1,inactive
15,CCCc1ccc(-c2c(C)sc(NC(=O)c3ccnn3C)c2C#N)cc1,7.08 µM (active)
16,c1coc(CNc2ncnc3ccccc23)c1,7.94 µM (active)
17,CCOC(=O)c1cnc(COc2ccccc2Cl)[nH]c1=O,inactive
18,COc1ccc(NC(=O)C(C)SCc2ccccc2)cc1 (configuration not stated),inactive
19,O=C1C2C3C=CC(C4CC34)C2C(=O)N1/N=C/c1ccc(-c2ccccc2[N+](=O)[O-])o1 (configuration not stated),25.1 µM (active)
20,Cc1ccc(NNC(=O)c2cccs2)cc1Cl,inactive
21,CCN(CC(=O)Nc1ccc(S(=O)(=O)N2CCCC2)cc1)CC(=O)Nc1cccc(OC)c1,inactive
22,c1ccc(Cc2cc[n+](Cc3ccccc3)cc2)cc1,inactive
23,COc1ccc(NC(=O)C2CCC(CNc3c(N4CCCCC4)c(=O)c3=O)CC2)c(OC)c1 (configuration not stated),inactive
24,COc1cc(NC(=O)c2cccnc2SC)cc(OC)c1,inactive

row,Structure (SMILES),Potency
1,COC(=O)c1ccc(Cc2ccccc2)o1,0.0004 µM (active)
2,Cn1nc(-c2ccc(Cl)cc2)c2cc(C(=O)NCc3ccco3)sc21,20 µM (active)
3,Cc1c(NC(=O)CN2C(=O)C(=O)N(Cc3ccccc3)C2=O)c(=O)n(-c2ccccc2)n1C,inactive
4,COC(=O)C1=C(C)N(C)C(=S)NC1c1cc(OC)ccc1OC (configuration not stated),inactive
5,CN(C(=O)CCn1c(=S)oc2ccccc21)C1CCCCC1,inactive
6,CC1CC(=O)Nc2ccccc2N1S(=O)(=O)c1cccs1 (configuration not stated),inactive
7,Cc1cc(N)n(-c2ccc(S(=O)(=O)N3CCCC3)cc2[N+](=O)[O-])n1,inactive
8,Cn1cc(/C=C/c2nc3ccccc3c(=O)n2-c2cccc([N+](=O)[O-])c2)c2ccccc21,inactive
9,O=C(Nc1ccc2ccccc2c1)/C(=C/c1cccc(Br)c1)NC(=O)c1ccco1,inactive
10,O=C1C2C3C=CC(C3)C2C(=O)N1c1ccc(S(=O)(=O)Nc2nccs2)cc1 (configuration not stated),inactive
11,FCOC(C(F)(F)F)C(F)(F)F,inactive
12,CCc1c(C)nc2c(-c3ccccc3)c(C)nn2c1Nc1ccc(NC(C)=O)cc1,inactive
13,Cc1ccc(NC(=O)c2ccc(S(=O)(=O)NCC3CCCO3)cc2)cc1C (configuration not stated),inactive
14,O=C(NCc1ccncc1)C(=O)NCc1ccco1,inactive
15,Oc1ccc(Cl)c2c1CCC2,inactive
16,Cc1ccccc1NCC(=O)N/N=C\c1ccc([N+](=O)[O-])s1,11.2 µM (active)
17,CCN(CC)C(=O)c1sc(NC(=O)c2ccco2)c(C#N)c1C,inactive
18,CC(NC(=O)C(C)(C)C)C(c1cccs1)N1CCN(Cc2ccccc2)CC1 (configuration not stated),inactive
19,COc1ccc(NC(=S)NCCNC(C)=O)cc1,inactive
20,CSc1nc(-c2ccccc2)nc(C(Cl)Cl)n1,11.2 µM (active)
21,Cc1cc(-c2ccccc2)n2nc(C)c(-c3ccccc3)c2n1,inactive
22,c1ccc(-c2nc(NCc3ccco3)c3ccccc3n2)cc1,inactive
23,Cc1cc(NCc2cccnc2)no1,inactive
24,COC(=O)c1ccc(COc2ccc(/C=N/NC(=O)C(=O)Nc3ccc(OC)cc3)cc2OC)o1,inactive

row,Structure (SMILES),Potency
1,CCOc1cc(N2CCOCC2)c(OCC)cc1NC(=O)c1cc(C)nc2ccccc12,inactive
2,CCOC(=O)CNC(=O)CSc1nnnn1-c1cc(C)ccc1C,inactive
3,O=C(Nc1cc(C(F)(F)F)ccc1Cl)c1cc(C2CC2)on1,inactive
4,Cc1nnc(-c2ccc(Oc3ccc(C)c(C)c3)c([N+](=O)[O-])c2)o1,11.2 µM (active)
5,O=c1[nH]n2c(-c3ccccc3)nc(O)c2c2ccccc12,inactive
6,CCOc1cc2c(Cl)ncnc2c(OCC)c1OCC,inactive
7,O=c1c2ccccc2cnn1Cc1n[nH]c(=S)n1-c1ccccc1F,inactive
8,CCOc1cc(N2CCOCC2)c(OCC)cc1NC(=O)c1ccc(C)s1,inactive
9,O=S(=O)(Nc1ccc(OC(F)(F)F)cc1)c1cccc2nonc12,inactive
10,O=C1CCCN1CCCNc1ncnc2c1[nH]c1ccccc12,inactive
11,COc1cc(OC)nc(S(C)(=O)=O)n1,inactive
12,Cc1cc(Cl)ccc1NNC(=O)c1snnc1C,inactive
13,Cc1ccc(NC(=O)c2ccc(CSc3ncnc4nc[nH]c34)cc2)c(C)c1,inactive
14,CN(C)c1cc[n+](Cc2ccccc2)cc1,7.08 µM (active)
15,O=C(Nc1cccc(-c2nc3ccccc3[nH]2)c1)c1ccc(C(=O)Nc2cccc(-c3nc4ccccc4[nH]3)c2)cc1,inactive
16,CCc1ccc(NC(=O)N2CCN(c3ccccc3)CC2)cc1,inactive
17,CCOC(=O)C(NC(C)=O)C(=O)Nc1ccc(OC)cc1 (configuration not stated),inactive
18,COc1ccc(Cl)cc1C(=O)NNC(=O)c1nc2nc(C)cc(C)n2n1,inactive
19,CCC(C)N1C(=O)S/C(=C/c2ccc(Sc3nc4ccccc4[nH]3)o2)C1=O (configuration not stated),10 µM (active)
20,COc1ccc(-c2cc(C(F)(F)F)nc(SCC(=O)Nc3ccc4c(c3)OCO4)n2)cc1OC,inactive
21,O=C(NCCCN1CCOCC1)c1ccc(N2CCCC2)c([N+](=O)[O-])c1,inactive
22,NCCCCC(N)C(=O)O (configuration not stated),inactive
23,COc1cccc(-c2nnc(NC(=O)c3ccc(S(=O)(=O)N(CC(C)C)CC(C)C)cc3)o2)c1,5.01 µM (active)
24,O=C(O)Cc1ccc(-c2ccccc2)cc1,inactive
